Targets with a hit are over-represented here; the source holds about 7,900 in all. About 0.6% of all pairs of compound and target were hits.
Legend:
Assay in all cases: log2 fold change, soluble protein after heating vs DMSO (PISA); higher = thermal stabilisation; K562 cells, 10 uM, 30 min; active = over 0.2 and 3.5 SD of the protein, either way, in both replicates (recomputed)
IRAK-1-4 Inhibitor I = compound: C1COCCN1CCN2C3=CC=CC=C3N=C2NC(=O)C4=CC(=CC=C4)[N+](=O)[O-] [IRAK-1-4 Inhibitor I]
Outline: (§1)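 K562 cells at 2×10^6 cells/mL were treated for 30 min with 10 μM compound, and aliquots were heated for 3 min over 48°C-58°C before pooling. Extraction used PBS with 0.5% NP-40 at 4°C, and soluble protein was the supernatant after 21,000xg for 90 min, measured by TMTpro 16plex LC-MS/MS with channel sums equalised. Thermal stability values, relative to control samples and from duplicates, are log2 fold changes.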

ibrutinib = compound: C=CC(=O)N1CCC[C@@H](n2nc(-c3ccc(Oc4ccccc4)cc3)c3c(N)ncnc32)C1 [ibrutinib]
Outline: as §1

[1] = compound: CC(=O)c1cnc2ccc(-c3cc(Cl)c(O)c(Cl)c3)nc2c1N[C@H]1CC[C@H](CN(C)C)CC1
Outline: as §1

ralimetinib = compound: CC(C)(C)Cn1c(N)nc2ccc(-c3[nH]c(C(C)(C)C)nc3-c3ccc(F)cc3)nc21 [ralimetinib]
Outline: as §1

[2] = compound: CC(C)(O)CC(=O)NCCn1ccc2ncnc(Nc3ccc(Oc4cccc(C(F)(F)F)c4)c(Cl)c3)c21
Outline: as §1

[3] = compound: CC(C)C1=C2N=C(C=C(N2N=C1)NCC3=CC=CC=C3)NCCCCCCN
Outline: as §1

[4] = compound: CC(C)C[C@@H](C=O)NC(=O)[C@H](CC(C)C)NC(=O)[C@H](CC(C)C)NC(=O)OCc1ccccc1
Outline: as §1

pinometostat = compound: CC(C)N(C[C@H]1O[C@@H](n2cnc3c(N)ncnc32)[C@H](O)[C@@H]1O)[C@H]1C[C@@H](CCc2nc3cc(C(C)(C)C)ccc3[nH]2)C1 [pinometostat]
Outline: as §1

[5] = compound: CC1=C(C(CC(=O)N1)C2=CC=C(C=C2)C(F)(F)F)C(=O)NC3=C(C=C4C(=C3)C=NN4)F
Outline: as §1

[6] = compound: CC1=C(C2=C(C=C1)C(=O)C3=CC=CC=C3N2CCCN)C
Outline: as §1

[7] = compound: CC1=C(C=C(C=C1)NC(=O)C2=CC(=CC=C2)C(C)(C)C#N)NC3=CC4=C(C=C3)N=CN(C4=O)C
Outline: as §1

[8] = compound: CC1=C(C=C(C=C1)NC(=O)C2=CC(=CC=C2)N(C)C)NC(=O)C3=CC=C(C=C3)O
Outline: as §1

[9] = compound: CC1=CC=C(C=C1)SC2=C3C=C(SC3=CN=C2)C(=O)N
Outline: as §1

[10] = compound: CC1=NC(=CC=C1)C2=C(N=C(N2)C(C)(C)C)C3=CC4=NC=CN=C4C=C3
Outline: as §1

Nexturastat A = compound: CCCCN(Cc1ccc(C(=O)NO)cc1)C(=O)Nc1ccccc1 [Nexturastat A]
Outline: as §1

vemurafenib = compound: CCCS(=O)(=O)Nc1ccc(F)c(C(=O)c2c[nH]c3ncc(-c4ccc(Cl)cc4)cc23)c1F [vemurafenib]
Outline: as §1

[11] = compound: CCCS(=O)(=O)Nc1ccc(F)c(C(=O)c2c[nH]c3ncc(Cl)cc23)c1F
Outline: as §1

[12] = compound: CCCc1cc(C)[nH]c(=O)c1CNC(=O)c1cc(-c2ccnc(N3CCN(C)CC3)c2)cc2c1cnn2C(C)C
Outline: as §1

givinostat = compound: CCN(CC)Cc1ccc2cc(COC(=O)Nc3ccc(C(=O)NO)cc3)ccc2c1 [givinostat]
Outline: as §1

barasertib = compound: CCN(CCCOc1ccc2c(Nc3cc(CC(=O)Nc4cccc(F)c4)[nH]n3)ncnc2c1)CCOP(=O)(O)O [barasertib]
Outline: as §1

Measured: log2 fold change

HNRNPF (UniProt P52597)
Sequence of UniProt P52597 (P52597 whole entry, looked up): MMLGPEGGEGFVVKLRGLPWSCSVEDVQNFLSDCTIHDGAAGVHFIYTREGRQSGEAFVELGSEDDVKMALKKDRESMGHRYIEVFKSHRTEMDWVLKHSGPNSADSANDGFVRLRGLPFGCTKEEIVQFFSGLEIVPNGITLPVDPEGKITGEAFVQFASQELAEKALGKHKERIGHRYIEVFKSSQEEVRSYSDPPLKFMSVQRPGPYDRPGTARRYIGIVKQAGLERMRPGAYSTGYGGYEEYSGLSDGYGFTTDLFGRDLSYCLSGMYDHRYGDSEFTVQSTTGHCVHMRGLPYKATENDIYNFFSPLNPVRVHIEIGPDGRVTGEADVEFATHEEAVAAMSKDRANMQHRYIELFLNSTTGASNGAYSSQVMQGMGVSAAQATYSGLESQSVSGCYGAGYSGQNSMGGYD
active: [3] -0.279
inactive: IRAK-1-4 Inhibitor I -0.143 | ibrutinib -0.023 | [1] -0.1 | ralimetinib 0.098 | [2] -0.086 | [4] 0.069 | pinometostat 0.018 | [5] 0.05 | [6] -0.087 | [7] 0.076 | [8] -0.005 | [9] -0.032 | [10] -0.017 | Nexturastat A 0.036 | vemurafenib 0.106 | [11] 0.101 | [12] 0.027 | givinostat 0.051 | barasertib 0.047

HOOK3 (UniProt Q86VS8)
Sequence of UniProt Q86VS8 (Q86VS8 whole entry, looked up): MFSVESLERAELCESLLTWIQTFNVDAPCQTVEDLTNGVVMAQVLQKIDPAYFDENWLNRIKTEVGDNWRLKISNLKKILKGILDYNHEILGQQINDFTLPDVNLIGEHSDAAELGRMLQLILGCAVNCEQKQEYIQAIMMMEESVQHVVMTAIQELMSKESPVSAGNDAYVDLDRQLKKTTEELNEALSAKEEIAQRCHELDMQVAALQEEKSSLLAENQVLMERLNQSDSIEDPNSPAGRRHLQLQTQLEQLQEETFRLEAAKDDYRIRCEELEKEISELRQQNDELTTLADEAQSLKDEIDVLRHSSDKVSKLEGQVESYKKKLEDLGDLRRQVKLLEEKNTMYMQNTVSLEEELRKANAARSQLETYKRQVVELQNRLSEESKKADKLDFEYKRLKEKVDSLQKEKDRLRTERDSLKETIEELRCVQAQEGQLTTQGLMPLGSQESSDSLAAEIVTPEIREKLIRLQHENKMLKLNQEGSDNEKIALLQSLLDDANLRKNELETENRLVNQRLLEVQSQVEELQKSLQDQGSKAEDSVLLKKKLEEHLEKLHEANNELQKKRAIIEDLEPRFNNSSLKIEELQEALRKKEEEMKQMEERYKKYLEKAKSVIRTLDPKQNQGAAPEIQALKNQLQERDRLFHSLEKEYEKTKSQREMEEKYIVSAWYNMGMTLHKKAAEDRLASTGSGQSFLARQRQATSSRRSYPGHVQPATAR
inactive: IRAK-1-4 Inhibitor I 0.003 | ibrutinib -0.057 | [1] -0.018 | ralimetinib 0.033 | [2] -0.109 | [3] -0.138 | [4] 0.056 | pinometostat 0.024 | [5] 0.008 | [6] 0.02 | [7] -0.024 | [8] -0.023 | [9] -0.014 | [10] -0.039 | Nexturastat A 0.034 | vemurafenib -0.014 | [11] -0.001 | [12] -0.026 | givinostat 0.091 | barasertib 0.008

FAM91A1 (UniProt Q658Y4)
active: Nexturastat A 0.286
inactive: IRAK-1-4 Inhibitor I 0.092 | ibrutinib -0.025 | [1] -0.025 | ralimetinib 0.076 | [2] -0.198 | [3] -0.041 | [4] 0 | pinometostat 0.134 | [5] 0.018 | [6] 0.083 | [7] 0.035 | [8] 0.034 | [9] -0.036 | [10] -0.048 | vemurafenib -0.055 | [11] 0.051 | [12] 0.07 | givinostat 0.024 | barasertib 0.06

GOLGB1 isoform 2 (UniProt Q14789)
inactive: IRAK-1-4 Inhibitor I -0.023 | ibrutinib -0.032 | [1] 0.031 | ralimetinib 0.045 | [2] 0.05 | [3] 0.065 | [4] 0.082 | pinometostat 0.102 | [5] 0.048 | [6] -0.051 | [7] 0.033 | [8] -0.057 | [9] -0.09 | [10] -0.033 | Nexturastat A 0.177 | vemurafenib -0.085 | [11] -0.07 | [12] -0.047 | givinostat 0 | barasertib -0.07

FKBP3 (UniProt Q00688)
Sequence of UniProt Q00688 (Q00688 whole entry, looked up): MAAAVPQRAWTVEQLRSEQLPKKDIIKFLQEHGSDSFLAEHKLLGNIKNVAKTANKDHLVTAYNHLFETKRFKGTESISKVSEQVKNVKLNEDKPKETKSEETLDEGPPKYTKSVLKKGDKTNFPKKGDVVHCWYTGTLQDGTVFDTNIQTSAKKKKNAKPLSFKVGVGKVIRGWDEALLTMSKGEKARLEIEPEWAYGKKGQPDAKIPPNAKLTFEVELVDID
inactive: IRAK-1-4 Inhibitor I 0.01 | ibrutinib 0.009 | [1] 0.016 | ralimetinib 0.001 | [2] -0.028 | [3] 0.023 | [4] -0.014 | pinometostat -0.057 | [5] -0.033 | [6] -0.004 | [7] 0.024 | [8] 0 | [9] 0.009 | [10] 0.122 | Nexturastat A -0.002 | vemurafenib -0.015 | [11] -0.041 | [12] -0.013 | givinostat -0.023 | barasertib -0.02

GLS isoform 3 (UniProt O94925)
Sequence of UniProt O94925 (O94925 whole entry, looked up): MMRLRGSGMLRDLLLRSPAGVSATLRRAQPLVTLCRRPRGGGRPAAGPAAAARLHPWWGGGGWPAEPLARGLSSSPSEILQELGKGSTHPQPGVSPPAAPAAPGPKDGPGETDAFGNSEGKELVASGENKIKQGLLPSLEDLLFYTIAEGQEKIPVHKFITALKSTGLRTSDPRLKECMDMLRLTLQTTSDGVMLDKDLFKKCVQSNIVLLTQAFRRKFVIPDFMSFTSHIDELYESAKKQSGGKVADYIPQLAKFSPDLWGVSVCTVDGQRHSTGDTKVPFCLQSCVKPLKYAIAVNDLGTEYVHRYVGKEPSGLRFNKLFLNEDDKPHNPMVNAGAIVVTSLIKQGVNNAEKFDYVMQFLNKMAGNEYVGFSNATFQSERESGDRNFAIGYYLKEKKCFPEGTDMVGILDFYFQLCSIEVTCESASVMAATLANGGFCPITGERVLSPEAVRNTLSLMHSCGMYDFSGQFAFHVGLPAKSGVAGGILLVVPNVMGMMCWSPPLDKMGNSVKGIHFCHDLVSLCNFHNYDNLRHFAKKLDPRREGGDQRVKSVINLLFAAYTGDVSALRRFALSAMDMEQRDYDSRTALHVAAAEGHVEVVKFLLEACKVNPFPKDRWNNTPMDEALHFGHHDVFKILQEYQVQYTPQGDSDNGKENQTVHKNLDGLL
inactive: IRAK-1-4 Inhibitor I 0.011 | ibrutinib -0.15 | [1] -0.046 | ralimetinib -0.19 | [3] -0.034 | [4] -0.04 | pinometostat -0.088 | [5] 0 | [6] -0.068 | [7] 0.004 | [8] -0.119 | [9] -0.01 | [10] 0.167 | Nexturastat A 0.087 | vemurafenib 0.155 | [11] 0.236 | [12] 0.061 | givinostat 0.031 | barasertib 0.061
active: [2] -0.547

GNS (UniProt P15586)
Sequence of UniProt P15586 (P15586 whole entry, looked up): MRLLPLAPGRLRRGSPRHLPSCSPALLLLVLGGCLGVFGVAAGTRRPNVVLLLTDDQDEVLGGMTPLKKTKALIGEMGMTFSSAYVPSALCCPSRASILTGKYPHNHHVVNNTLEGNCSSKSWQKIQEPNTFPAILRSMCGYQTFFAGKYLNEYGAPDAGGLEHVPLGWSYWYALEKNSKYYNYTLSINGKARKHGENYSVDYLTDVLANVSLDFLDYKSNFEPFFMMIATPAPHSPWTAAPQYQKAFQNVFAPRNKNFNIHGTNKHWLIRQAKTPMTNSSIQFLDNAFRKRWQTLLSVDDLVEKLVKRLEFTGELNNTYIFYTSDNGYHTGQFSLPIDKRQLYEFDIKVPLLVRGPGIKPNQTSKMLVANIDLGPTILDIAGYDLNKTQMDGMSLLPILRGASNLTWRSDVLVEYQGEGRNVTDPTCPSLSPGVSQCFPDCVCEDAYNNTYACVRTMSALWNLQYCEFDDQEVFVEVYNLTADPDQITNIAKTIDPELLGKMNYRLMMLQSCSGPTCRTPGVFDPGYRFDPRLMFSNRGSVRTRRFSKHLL
inactive: IRAK-1-4 Inhibitor I 0.023 | ibrutinib -0.011 | [1] 0.011 | ralimetinib -0.04 | [2] 0.065 | [3] -0.079 | [4] 0.025 | pinometostat -0.025 | [5] -0.017 | [6] -0.01 | [7] -0.021 | [8] 0.112 | [9] 0.044 | [10] 0.026 | Nexturastat A -0.03 | vemurafenib 0.023 | [11] -0.005 | [12] 0.003 | givinostat 0.011 | barasertib -0.004

HDHD2 (UniProt Q9H0R4)
Sequence of UniProt Q9H0R4 (Q9H0R4 whole entry, looked up): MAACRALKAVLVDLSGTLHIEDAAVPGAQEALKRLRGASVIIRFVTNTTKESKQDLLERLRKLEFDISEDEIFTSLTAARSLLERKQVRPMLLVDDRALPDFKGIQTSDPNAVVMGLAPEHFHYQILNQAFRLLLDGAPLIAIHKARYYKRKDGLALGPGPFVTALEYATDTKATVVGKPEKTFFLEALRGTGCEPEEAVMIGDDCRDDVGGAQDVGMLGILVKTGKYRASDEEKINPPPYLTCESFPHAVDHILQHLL
inactive: IRAK-1-4 Inhibitor I 0.007 | ibrutinib -0.019 | [1] 0.021 | ralimetinib -0.006 | [2] -0.168 | [3] 0.024 | [4] -0.037 | pinometostat -0.018 | [5] -0.025 | [6] 0.003 | [7] 0.059 | [8] 0.028 | [9] 0.023 | [10] 0.014 | vemurafenib 0.02 | [11] 0.007 | [12] -0.028 | givinostat 0.007 | barasertib 0.011
active: Nexturastat A -0.316

GHDC (UniProt Q8N2G8)
Sequence of UniProt Q8N2G8 (Q8N2G8 whole entry, looked up): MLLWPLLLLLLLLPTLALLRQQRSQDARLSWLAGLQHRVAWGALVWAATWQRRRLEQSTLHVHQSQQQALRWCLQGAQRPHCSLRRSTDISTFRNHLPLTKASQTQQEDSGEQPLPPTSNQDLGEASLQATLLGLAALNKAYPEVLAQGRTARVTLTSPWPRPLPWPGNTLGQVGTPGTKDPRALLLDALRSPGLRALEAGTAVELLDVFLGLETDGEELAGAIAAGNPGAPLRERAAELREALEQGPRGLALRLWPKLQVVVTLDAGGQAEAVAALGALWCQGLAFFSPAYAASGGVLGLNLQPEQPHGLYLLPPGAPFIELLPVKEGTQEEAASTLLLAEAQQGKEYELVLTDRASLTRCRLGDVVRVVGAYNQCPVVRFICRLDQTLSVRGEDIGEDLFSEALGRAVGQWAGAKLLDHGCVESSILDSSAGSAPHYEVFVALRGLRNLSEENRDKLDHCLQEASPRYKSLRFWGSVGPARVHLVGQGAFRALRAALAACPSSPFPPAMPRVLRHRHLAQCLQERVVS
inactive: IRAK-1-4 Inhibitor I 0.014 | ibrutinib 0.015 | [1] -0.036 | ralimetinib 0.007 | [2] 0.037 | [4] 0.018 | pinometostat -0.015 | [5] 0.025 | [6] -0.011 | [7] -0.028 | [8] 0.057 | [9] -0.03 | [10] -0.021 | Nexturastat A -0.113 | vemurafenib -0.041 | [11] -0.044 | [12] -0.011 | givinostat -0.025 | barasertib -0.008
active: [3] -0.277

HRC (UniProt P23327)
inactive: IRAK-1-4 Inhibitor I 0.002 | ibrutinib 0.003 | [1] 0.041 | ralimetinib -0.039 | [2] 0.132 | [3] 0.074 | [4] 0.011 | pinometostat 0.019 | [5] 0.011 | [6] -0.033 | [7] -0.199 | [8] 0.031 | [9] 0.008 | [10] 0.005 | Nexturastat A 0.041 | vemurafenib -0.044 | [11] -0.097 | [12] -0.025 | givinostat -0.059 | barasertib 0.021

FANCD2 isoform 1 (UniProt Q9BXW9)
active: [3] -0.354 | [6] -0.369
inactive: IRAK-1-4 Inhibitor I -0.002 | ibrutinib 0.025 | [1] -0.155 | ralimetinib -0.082 | [2] -0.029 | [4] -0.266 | pinometostat 0.062 | [5] 0.002 | [7] 0.003 | [8] -0.007 | [9] 0.027 | [10] -0.035 | Nexturastat A -0.09 | vemurafenib 0.033 | [11] 0.099 | [12] -0.031 | givinostat 0.017 | barasertib 0.043

GDI1 (UniProt P31150)
Sequence of UniProt P31150 (P31150 whole entry, looked up): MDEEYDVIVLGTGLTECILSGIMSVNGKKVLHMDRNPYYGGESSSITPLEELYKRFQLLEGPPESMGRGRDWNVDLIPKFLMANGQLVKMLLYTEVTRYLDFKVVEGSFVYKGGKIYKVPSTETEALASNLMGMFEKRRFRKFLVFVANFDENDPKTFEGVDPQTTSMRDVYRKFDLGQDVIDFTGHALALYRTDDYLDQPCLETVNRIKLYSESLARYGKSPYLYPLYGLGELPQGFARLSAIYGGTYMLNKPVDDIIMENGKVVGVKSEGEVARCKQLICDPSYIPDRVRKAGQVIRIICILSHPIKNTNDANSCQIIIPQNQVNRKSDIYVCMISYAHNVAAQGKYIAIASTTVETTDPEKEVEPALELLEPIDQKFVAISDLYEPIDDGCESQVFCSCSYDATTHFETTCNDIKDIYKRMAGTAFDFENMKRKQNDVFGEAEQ
inactive: IRAK-1-4 Inhibitor I 0.034 | ibrutinib 0.018 | [1] -0.027 | ralimetinib -0.057 | [2] 0.009 | [3] 0.04 | [4] -0.012 | pinometostat -0.008 | [5] -0.022 | [6] 0.011 | [7] 0.007 | [8] 0.012 | [9] -0.003 | [10] 0.009 | Nexturastat A -0.051 | vemurafenib 0.015 | [11] -0.008 | [12] -0.027 | givinostat -0.032 | barasertib 0.012

GGA2 (UniProt Q9UJY4)
active: Nexturastat A 0.582
inactive: IRAK-1-4 Inhibitor I 0.007 | ibrutinib -0.05 | [1] -0.006 | ralimetinib -0.153 | [2] -0.048 | [3] -0.169 | [4] 0.068 | pinometostat -0.038 | [5] -0.04 | [6] 0.032 | [7] -0.015 | [8] 0.033 | [9] -0.047 | [10] 0.06 | vemurafenib 0.053 | [11] 0.017 | [12] -0.059 | givinostat -0.03 | barasertib 0.051

IFT80 isoform 3 (UniProt Q9P2H3)
Sequence of UniProt Q9P2H3 (Q9P2H3 whole entry, looked up): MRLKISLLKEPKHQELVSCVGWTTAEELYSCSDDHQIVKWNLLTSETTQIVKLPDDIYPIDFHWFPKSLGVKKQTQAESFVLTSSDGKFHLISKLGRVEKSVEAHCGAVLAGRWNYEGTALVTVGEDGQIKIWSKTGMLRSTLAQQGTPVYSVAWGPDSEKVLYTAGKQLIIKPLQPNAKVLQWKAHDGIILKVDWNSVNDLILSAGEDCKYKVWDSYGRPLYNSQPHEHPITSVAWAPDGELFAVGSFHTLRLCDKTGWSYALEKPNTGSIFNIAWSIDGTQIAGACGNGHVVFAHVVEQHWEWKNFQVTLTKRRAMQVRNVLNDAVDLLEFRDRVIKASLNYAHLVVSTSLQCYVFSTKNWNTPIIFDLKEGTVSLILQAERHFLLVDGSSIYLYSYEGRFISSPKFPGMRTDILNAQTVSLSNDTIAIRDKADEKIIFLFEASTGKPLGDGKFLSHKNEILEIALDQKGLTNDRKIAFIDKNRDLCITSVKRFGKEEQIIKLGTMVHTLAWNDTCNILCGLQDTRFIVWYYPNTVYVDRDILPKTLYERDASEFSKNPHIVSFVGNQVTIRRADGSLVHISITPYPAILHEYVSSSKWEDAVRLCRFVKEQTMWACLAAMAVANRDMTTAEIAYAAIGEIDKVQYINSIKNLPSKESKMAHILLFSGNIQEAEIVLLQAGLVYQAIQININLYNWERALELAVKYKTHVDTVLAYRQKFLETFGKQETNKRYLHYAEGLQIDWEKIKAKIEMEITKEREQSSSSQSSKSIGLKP
inactive: IRAK-1-4 Inhibitor I 0.03 | ibrutinib 0.099 | [1] -0.073 | ralimetinib -0.02 | [2] -0.118 | [3] -0.113 | [4] 0.072 | pinometostat 0.049 | [5] -0.085 | [6] 0.073 | [7] -0.023 | [8] 0.038 | [9] 0.004 | [10] 0.005 | Nexturastat A -0.021 | vemurafenib -0.042 | [11] 0.039 | [12] -0.013 | givinostat -0.104 | barasertib -0.004

ICMT (UniProt O60725)
active: [3] -0.472
inactive: IRAK-1-4 Inhibitor I 0.039 | ibrutinib 0.182 | [1] 0.248 | ralimetinib 0.163 | [2] -0.032 | [4] -0.051 | pinometostat -0.02 | [5] -0.171 | [6] 0.147 | [7] -0.048 | [8] -0.085 | [9] -0.079 | [10] 0.072 | Nexturastat A -0.204 | vemurafenib 0 | [11] -0.103 | [12] 0.064 | givinostat -0.037 | barasertib 0.022

HOMER1 (UniProt Q86YM7)
Sequence of UniProt Q86YM7 (Q86YM7 whole entry, looked up): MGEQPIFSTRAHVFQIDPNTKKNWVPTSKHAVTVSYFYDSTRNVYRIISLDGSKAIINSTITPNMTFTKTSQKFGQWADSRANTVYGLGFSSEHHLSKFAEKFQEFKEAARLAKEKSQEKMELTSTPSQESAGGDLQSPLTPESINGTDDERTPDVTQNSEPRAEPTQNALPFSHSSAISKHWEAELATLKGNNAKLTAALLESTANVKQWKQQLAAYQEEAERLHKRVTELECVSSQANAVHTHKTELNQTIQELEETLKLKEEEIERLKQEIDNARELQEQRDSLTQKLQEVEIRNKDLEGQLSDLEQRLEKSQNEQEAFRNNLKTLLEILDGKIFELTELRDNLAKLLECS
active: pinometostat -0.225
inactive: IRAK-1-4 Inhibitor I 0.104 | ibrutinib 0.009 | [1] -0.043 | ralimetinib 0.004 | [2] 0.03 | [3] 0.034 | [4] -0.088 | [5] 0.038 | [6] 0.093 | [7] -0.049 | [8] -0.059 | [9] -0.009 | [10] 0.125 | Nexturastat A -0.138 | vemurafenib -0.021 | [11] 0.071 | [12] 0.085 | givinostat 0.007 | barasertib 0.036

From the supplement of paper PMC10849652
